JMJD2A Tudor: qHTS Assay for Inhibitors of JMJD2A-Tudor Domain. AID 504339, 2011. Lysine-specific demethylase 4A (Homo sapiens), O75164. AlphaScreen JMJD2A-Tudor / H3K4me3 peptide binding. 390,000 compounds, 4.4% hits. Potency, µM (top dose mostly 114 µM), without a hit: at the top dose activity change, negative = inhibition, actives largely listed as inhibitors; further: on the % scale 0 is the no-effect control and ±100 the full control effect; nearly all actives have a fitted effect of over 50% in size
HP1b chromo inh: HTS for Inhibitors of HP1-beta Chromodomain Interactions with Methylated Histone Tails | AlphaScreen HP1-beta / biotin-H3K9me3 peptide binding | Potency, µM (series often up to 114 µM), inactives show at the highest dose activity change, negative = inhibition, hits mostly inhibitors | 390,000 compounds, 0.56% hits | AID 540317, 2011; further: nearly all actives have a fitted effect of over 70% in size
Target sequence (P83916 whole entry, looked up): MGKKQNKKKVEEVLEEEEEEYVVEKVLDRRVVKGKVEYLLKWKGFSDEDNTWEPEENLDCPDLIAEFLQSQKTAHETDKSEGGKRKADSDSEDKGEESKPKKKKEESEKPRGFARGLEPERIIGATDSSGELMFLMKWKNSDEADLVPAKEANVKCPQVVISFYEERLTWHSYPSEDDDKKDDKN
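AlphaScreen: HP1-beta (50 nM) preformed 30 min with biotin-H3(1-18)K9me3 peptide (50 nM) in PBS pH 7.4, 0.01% Tween-20. Compound added for 30 min at RT, then streptavidin donor/nickel chelate acceptor beads (10 ug/mL) for 30 min.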
G9a block: qHTS Assay for Inhibitors of Histone Lysine Methyltransferase G9a; Histone-lysine N-methyltransferase EHMT2 (Homo sapiens), Q96KQ7; G9a H3K9 monomethylation, AlphaScreen, 2 h; Potency, µM (highest dose often 102 µM), without a hit: at the highest dose activity, negative = inhibition, hits mostly inhibitors; 350,000 compounds, 8.8% hits; further: on the % scale 0 is the no-effect control and ±100 the full control effect; nearly all actives have a fitted effect of over 75% in size
Target sequence (Q96KQ7 913-1193 limits assumed): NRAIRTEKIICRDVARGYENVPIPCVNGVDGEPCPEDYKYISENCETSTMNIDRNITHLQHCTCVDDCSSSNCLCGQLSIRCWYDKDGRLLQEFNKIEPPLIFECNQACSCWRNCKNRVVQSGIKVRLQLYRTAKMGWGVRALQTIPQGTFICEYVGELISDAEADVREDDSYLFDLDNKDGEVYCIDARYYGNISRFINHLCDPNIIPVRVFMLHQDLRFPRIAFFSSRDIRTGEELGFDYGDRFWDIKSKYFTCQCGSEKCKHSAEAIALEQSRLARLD
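Signal arises when biotinylated H3K9 peptide, once monomethylated, bridges streptavidin donor and antibody-captured acceptor beads. Enzyme at 20 nM was preincubated 15 min with test compounds; peptide 500 nM and SAM 20 uM then reacted for 2 h.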
L3MBTL1 block: qHTS Assay for the Inhibitors of L3MBTL1. Potency, µM (titrated, usually from 57.1 µM), without a hit: at the top dose activity, negative = inhibition, most hits filed as inhibitors. AID 485360, 2010. Lethal(3)malignant brain tumor-like protein 1 (Homo sapiens), Q9Y468. 230,000 compounds, 0.66% hits. AlphaScreen L3MBTL1–H3K9me1 peptide binding; further: on the % scale 0 is the no-effect control and ±100 the full control effect; nearly all actives have a fitted effect of over 60% in size
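AlphaScreen proximity signal between nickel-chelate acceptor and streptavidin donor beads (final 10 ug/mL) reports binding of 50 nM L3MBTL1 to 75 nM biotin-H3 K9me1 peptide; complex incubated with compounds 30 min at room temperature; cefsulodin titration as control.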
BAZ2B block: qHTS Assay for Inhibitors of BAZ2B; Bromodomain adjacent to zinc finger domain protein 2B (Homo sapiens), Q9UIF8; AlphaScreen BAZ2B-H3K14Ac peptide displacement; Potency, µM (top dose mostly 114 µM), for the others: at the highest dose activity change, negative = inhibition, most hits filed as inhibitors; 360,000 compounds, 4.4% hits; further: on the % scale 0 is the no-effect control and ±100 the full control effect; nearly all actives have a fitted effect of over 60% in size
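Multi-concentration screen (max 110 uM) measuring displacement of acetylated histone H3 peptide from BAZ2B by AlphaScreen, using 50 nM protein, 50 nM peptide and 10 ug/mL streptavidin donor plus Ni-chelate acceptor beads.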
Sfp inh: qHTS Assay for Inhibitors of Bacillus subtilis Sfp phosphopantetheinyl transferase (PPTase). 310,000 compounds, 3.5% hits. AID 1490, 2009. 4'-phosphopantetheinyl transferase ffp (Bacillus subtilis), Q9F4F7. Biochemical Sfp PPTase activity, qHTS. Potency, µM, inactives show largest response in the series, negative = inhibition, usual class: inhibitors;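 further: the enzyme is Sfp with the accession as filed and its product quenches rhodamine fluorescence; 0% = enzyme reaction without inhibitor and -100% = no enzyme wells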
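Buffer: 50 mM Hepes-Na pH 7.6, 10 mM MgCl2, 0.01% Nonidet P-40, 0.01% BSA. Enzyme 15 nM, pre-exposed to compound 15 min; substrates then added and fluorescence change tracked over 30 min.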
Active calls of the source: *; ? = inconclusive; · = no result given; ! = not active in a repeat; [ ] = dose if it differs, or a comment. The list is not random: actives were taken first. Their share in the collection is about 12%. The call rests on the fitted dose curve; in most records, active means well fitted curve in the direction sought with a large enough effect; inconclusive means small, poorly fitted or top-dose-only effect, or another doubt; inactive means no such curve, though single readings can be large; an effect the other way counts as inactive or inconclusive. Potency means the concentration at half of the fitted maximal effect.

SMILES	JMJD2A Tudor	HP1b chromo inh	G9a block	L3MBTL1 block	BAZ2B block	Sfp inh
Cc1ccc(S(=O)(=O)N[C@@H]2COC(=O)C/C=C\[C@H](C)COC(=O)N[C@@H](C)C(=O)C/C=C\[C@H]2C)cc1	·	·	·	·	·	13.5%
CSc1cccc(NC(=S)N2CCC(c3ccccc3)C2)c1 (stereo not drawn)	-25.8%	55.6%	-0.1%	·	-26.1%	11.6%
O=C(CSc1ncnc2c1nnn2Cc1ccccc1)NC1CCCC1	-29.8%	-13.5%	0.7%	-2.0%	-2.8%	-1.1%
CCCC1=[N+](CC(C)=O)CCn2c(C)ccc21	-35.4%	44.2%	31.6µM*	·	-27.8%	5.3%
C=C1CCN(c2ccc(C(=O)NCc3ccccc3)cc2[N+](=O)[O-])CC1	?	-5.7%	22.4µM*	-2.6%	?	0.2%
COc1cc(OC)c(OC)cc1CN1CCN(c2ccccc2OC)CC1	3.16µM*	?	?	-1.5%[11.4 µM]	?	-16.5%
COC(=O)c1c(C)nc(C)c(C(=O)OC)c1-c1ccc(OC)c(OC)c1	-10.4%	-1.3%	4.3%	3.3%	-1.9%	20.2%
C=CCC(CC=C)(CNC(=O)C(=O)Nc1cccc(C(F)(F)F)c1)c1ccccc1	-0.3%	52.8%	38.7%[59 µM]	·	6.3%	·
COc1cc(CN2CCC(N3CCC(C(=O)N4CCCC4)CC3)CC2)cc2c1OCO2	-13.8%	31.5%	·	-0.7%	1.5%	11.5%
Cn1c(SCc2ccccc2)nc2c1c(=O)[nH]c(=O)n2C	-4.7%	46.3%	-20.2%	·	10.7%	7.4%
CCOC(=O)c1c(C)[nH]c(C2=NNC(=Nc3ccccc3OC)SC2)c1C	50.1µM*	?	?	-20.0%	?	79.4µM*
CCOc1cc(C(=O)Nc2ncn[nH]2)cc(OCC)c1OCC	-32.6%	10.4%	12.8%	9.8%	56.2µM*	14.6%
CCc1ccc(NC(=O)C(CC)n2c(=O)c(-c3ccccc3NC(C)=O)nc3ccccc32)cc1 (stereo not drawn)	-9.9%	-2.3%	-14.3%[59 µM]	·	-23.7%	·
O=C(/C=C/c1ccccc1)c1ccccc1	143.2%	125.5%	-10.5%[59 µM]	1.9%	23.7%	?
CCOc1ccccc1NC(=O)C(NCCN(C)C)c1ccccc1 (stereo not drawn)	22.4µM*	-4.9%	10µM*	9.6%	50.1µM*	79.4µM*
O=C(CCn1c(=O)c2cccn2c2cccnc21)N1CCN(c2cccc(Cl)c2)CC1	15.8µM*!	-15.3%	?	·	-31.7%	7.3%
CO/N=C/C1C(=O)NN=C1c1ccccc1 (stereo not drawn)	12.6µM*	17.2%	?	10.4%	?	-1.9%
COc1ccc(Nc2cc(C(=O)N3CCc4ccccc4C3)c3ccccc3n2)c(OC)c1	?	3.8%	17.8µM*	?	?	2.9%
O=C(NCc1n[nH]c(=S)n1-c1cccc(Cl)c1)c1ccc(S(=O)(=O)N2CCCC2)cc1	89.1µM*	18.7%	?	-1.4%	?	?
C=C(C)Cn1c(=O)c2c(nc3n2CCN3c2ccc(CC)cc2)n(C)c1=O	-1.6%	78.3%	18.3%[59 µM]	·	21.8%	·
c1ccc(-c2cc(-c3ccncc3)nc3ccc4ccccc4c23)cc1	-4.8%	42.9%	28.8%[59 µM]	0.4%	6.5%	56.2µM*
COc1cccc2cc(-c3nc(Nc4cccc(C)c4)sc3C)c(=O)oc12	-18.7%	18.9%	-1.7%[59 µM]	·	5.0%	·
